# Data published in PubChem BioAssay (NCATS).
# Inconclusive results are not listed. Where a call stands in place of a potency, no number is given. The source made the active and inactive calls. Unless noted, the call rests on the fitted dose curve; in most records, active means well fitted curve in the direction sought with a large enough effect; inconclusive means small, poorly fitted or top-dose-only effect, or another doubt; inactive means no such curve, though single readings can be large; an effect the other way counts as inactive or inconclusive.
# How the values were obtained:
# [1] = target: Voltage-gated inwardly rectifying potassium channel KCNH2 (Homo sapiens) (UniProt Q12809); assay: qHTS Assay for Small Molecule Inhibitors of the Human hERG Channel Activity (AID 588834);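 further: lower thallium flux fluorescence means stronger hERG block; nearly all actives have a fitted effect of over 50% in size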; further: potency means the concentration at half of the fitted maximal effect
# Summary of the method: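 hERG-BacMam U2OS, 2000 cells/well; 0.7X FluxOR loading 1 hr RT dark; cpd ~10 min 37 °C; stim buffer; FDSS fluorescence 2 min @ 1 s; AC50 Hill fit.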
# [2] = target: Luciferin 4-monooxygenase (Photinus pyralis) (UniProt P08659); assay: Biochemical firefly luciferase enzyme assay for NPC (AID 624030);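 further: purified P. pyralis luciferase at 10 nM with luciferin and ATP substrate; series mostly up to about 59 µM; nearly all actives have a fitted effect of over 70% in size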
# Summary of the method: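 Direct inhibition of firefly luciferase enzyme (10 nM final, 50 mM Tris Acetate) assessed by luminescence within 5 minutes. Percent activity scaled between DMSO and PTC124 positive control, with concentration-effect curves classified by fit quality and response.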
# [3] = S16 Schwann cell PMP22 intronic element firefly luciferase assay (AID 624032); further: nearly all actives have a fitted effect of over 30% in size; further: potency means the concentration at half of the fitted maximal effect
# Summary of the method: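 Luciferase reporter of PMP22 intronic-element expression in stably transfected S16 rat Schwann cells, read by ONE-Glo luminescence after 24 h compound exposure at 37 C. Activity scaled between DMSO (0%) and positive-control PTC124; concentration-effect curves quality-classified.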
# [4] = S16 Schwann cell viability assay (CellTiter-Glo assay) (AID 624031); further: nearly all actives have a fitted effect of over 70% in size; further: potency means the concentration at half of the fitted maximal effect
# Summary of the method: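 CellTiter-Glo ATP luminescence counter-screen in untransfected S16 rat Schwann cells, 24h compound exposure at 37 degree Celsius after overnight seeding (500-750 cells/well); response scaled between cell-free wells and DMSO (0% activity), curves classed by r2 and magnitude.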
# [5] = S16 Schwann cell PMP22 intronic element beta-lactamase assay (AID 624044; calls by dose curve; further: nearly all actives have a fitted effect of over 15% in size; further: potency means the concentration at half of the fitted maximal effect)
# Summary of the method: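 Rat S16 Schwann cells with beta-Lac driven by a PMP22 intronic element, compound-treated 24 h at 37 °C. LiveBLAzer FRET B/G read: 460 nm normalized to potassium clavulanate vs DMSO; 535 nm FRET as viability; concentration-effect curves classified.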
# Sequence of Voltage-gated inwardly rectifying potassium channel KCNH2 (Homo sapiens) (Q12809 whole entry, looked up): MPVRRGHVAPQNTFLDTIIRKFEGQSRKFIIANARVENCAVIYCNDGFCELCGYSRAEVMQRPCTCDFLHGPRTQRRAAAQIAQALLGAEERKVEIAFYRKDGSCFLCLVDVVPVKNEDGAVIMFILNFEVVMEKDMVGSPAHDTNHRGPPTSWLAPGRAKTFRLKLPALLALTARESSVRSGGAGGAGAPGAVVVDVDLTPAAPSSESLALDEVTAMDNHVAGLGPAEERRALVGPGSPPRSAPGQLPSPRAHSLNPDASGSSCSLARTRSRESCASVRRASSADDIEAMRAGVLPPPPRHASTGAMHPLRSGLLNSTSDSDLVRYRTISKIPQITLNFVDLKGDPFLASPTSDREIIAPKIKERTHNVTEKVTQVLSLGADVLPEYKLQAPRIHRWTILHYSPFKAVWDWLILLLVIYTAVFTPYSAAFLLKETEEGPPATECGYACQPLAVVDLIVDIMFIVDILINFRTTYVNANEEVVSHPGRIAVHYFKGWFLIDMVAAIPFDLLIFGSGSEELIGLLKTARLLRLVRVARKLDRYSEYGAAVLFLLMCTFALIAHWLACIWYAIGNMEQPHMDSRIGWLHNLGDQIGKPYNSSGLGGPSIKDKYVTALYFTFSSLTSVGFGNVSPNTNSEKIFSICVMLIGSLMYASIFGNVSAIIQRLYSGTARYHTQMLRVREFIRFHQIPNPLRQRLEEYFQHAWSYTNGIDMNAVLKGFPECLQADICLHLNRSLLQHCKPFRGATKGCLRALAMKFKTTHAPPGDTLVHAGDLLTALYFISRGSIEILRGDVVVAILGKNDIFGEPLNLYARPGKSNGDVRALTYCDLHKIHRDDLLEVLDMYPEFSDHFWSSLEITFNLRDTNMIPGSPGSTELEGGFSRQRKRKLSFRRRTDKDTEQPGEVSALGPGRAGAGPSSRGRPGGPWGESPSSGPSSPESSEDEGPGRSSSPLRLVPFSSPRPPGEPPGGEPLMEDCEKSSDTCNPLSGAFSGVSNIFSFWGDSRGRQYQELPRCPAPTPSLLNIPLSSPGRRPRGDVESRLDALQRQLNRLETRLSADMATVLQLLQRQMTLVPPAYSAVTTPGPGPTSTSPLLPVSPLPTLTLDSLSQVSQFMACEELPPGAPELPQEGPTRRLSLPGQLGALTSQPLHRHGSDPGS
# Sequence of Luciferin 4-monooxygenase (Photinus pyralis) (P08659 whole entry, looked up): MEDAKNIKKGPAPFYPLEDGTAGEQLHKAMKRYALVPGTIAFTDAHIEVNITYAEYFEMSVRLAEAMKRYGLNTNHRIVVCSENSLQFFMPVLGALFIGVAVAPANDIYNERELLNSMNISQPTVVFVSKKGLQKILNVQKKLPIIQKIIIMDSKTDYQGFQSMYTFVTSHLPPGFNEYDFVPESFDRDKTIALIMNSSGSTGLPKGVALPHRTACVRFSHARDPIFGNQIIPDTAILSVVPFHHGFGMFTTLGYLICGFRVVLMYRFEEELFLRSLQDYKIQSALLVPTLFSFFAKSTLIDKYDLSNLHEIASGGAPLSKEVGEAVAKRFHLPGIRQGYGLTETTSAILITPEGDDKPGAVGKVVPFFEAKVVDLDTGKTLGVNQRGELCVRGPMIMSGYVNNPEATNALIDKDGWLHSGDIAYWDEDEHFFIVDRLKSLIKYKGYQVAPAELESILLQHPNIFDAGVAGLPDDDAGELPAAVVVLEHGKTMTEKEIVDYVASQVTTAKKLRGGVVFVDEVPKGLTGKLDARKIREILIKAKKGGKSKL
smiles,measurement,setting,value
CN(Cc1cc(Br)cc(Br)c1N)C1CCCCC1,Potency,[1],3.16 µM (active)
same,Potency,[2],inactive
same,Potency,[3],36.1 µM (active)
O=c1cc(O)c(Cl)c[nH]1,Potency,[1],inactive
same,Potency,[2],inactive
same,Potency,[4],inactive
same,Potency,[3],inactive
CCCc1nc(C)c2c(=O)[nH]c(-c3cc(S(=O)(=O)N4CCN(CC)CC4)ccc3OCC)nn12,Potency,[1],inactive
same,Potency,[2],inactive
same,Potency,[3],inactive
Oc1c(Cl)cc(Cl)c2cccnc12,Potency,[1],inactive
same,Potency,[2],inactive
same,Potency,[3],3.61 µM (active)
same,Potency,[5],28.2 µM (active)
CN(CCOc1ccc(CC2SC(=O)NC2=O)cc1)c1ccccn1 (stereo not drawn),Potency,[1],inactive
same,Potency,[4],inactive
same,Potency,[3],inactive
same,Potency,[5],inactive
C1CCC(C(CC2CCCCN2)C2CCCCC2)CC1 (stereo not drawn),Potency,[2],inactive
same,Potency,[4],18.1 µM (active)
same,Potency,[3],32.2 µM (active)
CC(C)(C)C(=O)OCOP(=O)(COCCn1cnc2c(N)ncnc21)OCOC(=O)C(C)(C)C,Potency,[2],inactive
same,Potency,[4],inactive
O[C@@H](CNC[C@H](O)[C@H]1CCc2cc(F)ccc2O1)[C@@H]1CCc2cc(F)ccc2O1,Potency,[2],inactive
Cc1c(-c2ccc(O)cc2)n(Cc2ccc(OCCN3CCCCCC3)cc2)c2ccc(O)cc12,Potency,[2],inactive
O=C(O)CSCC(=O)NC1CCSC1=O (stereo not drawn),Potency,[2],inactive
Cc1cccc(Nc2ccncc2S(=O)(=O)NC(=O)NC(C)C)c1,Potency,[2],inactive
same,Potency,[4],inactive
same,Potency,[3],inactive
CN(C)CCc1c[nH]c2ccc(CS(=O)(=O)N3CCCC3)cc12,Potency,[2],inactive
same,Potency,[4],inactive
same,Potency,[3],inactive
COc1cc([C@@H]2c3cc4c(cc3[C@H](O)[C@H]3COC(=O)[C@H]23)OCO4)cc(OC)c1OC,Potency,[2],inactive
same,Potency,[4],inactive
Cc1nnc(C(=O)NC(C)(C)c2nc(C(=O)NCc3ccc(F)cc3)c(O)c(=O)n2C)o1,Potency,[2],inactive
CC(C)OC(=O)OCOP(=O)(CO[C@H](C)Cn1cnc2c(N)ncnc21)OCOC(=O)OC(C)C,Potency,[2],inactive
CCCCc1oc2ccc(NS(C)(=O)=O)cc2c1C(=O)c1ccc(OCCCN(CCCC)CCCC)cc1,Potency,[2],inactive
Cc1cccc(N(C)C(=S)Oc2ccc3ccccc3c2)c1,Potency,[2],inactive
same,Potency,[4],inactive
same,Potency,[3],inactive
CCCc1cc(C(N)=S)ccn1,Potency,[2],inactive
same,Potency,[4],inactive
same,Potency,[3],inactive
CC(C)C[C@H](NC(=O)[C@H](CCc1ccccc1)NC(=O)CN1CCOCC1)C(=O)N[C@@H](Cc1ccccc1)C(=O)N[C@@H](CC(C)C)C(=O)[C@@]1(C)CO1,Potency,[2],inactive
NCCCC(O)(P(=O)(O)O)P(=O)(O)O,Potency,[2],inactive
same,Potency,[4],inactive
same,Potency,[3],inactive
same,Potency,[5],inactive
CCCCCCNC(=O)n1cc(F)c(=O)[nH]c1=O,Potency,[2],inactive
same,Potency,[4],inactive
same,Potency,[3],inactive
CCn1cc(C(=O)O)c(=O)c2cc(F)c(N3CCN(C)CC3)cc21,Potency,[2],inactive
same,Potency,[4],inactive
same,Potency,[3],inactive
same,Potency,[5],inactive
COCCCOc1cc(C[C@@H](C[C@H](N)[C@@H](O)C[C@H](C(=O)NCC(C)(C)C(N)=O)C(C)C)C(C)C)ccc1OC,Potency,[2],inactive
CC1=CC(=O)c2ccccc2C1=O,Potency,[2],inactive
same,Potency,[4],14.4 µM (active)
same,Potency,[3],22.8 µM (active)
same,Potency,[5],inactive
CNC1CCCN(c2c(F)cc3c(=O)c(C(=O)O)cn(C4CC4)c3c2OC)C1 (stereo not drawn),Potency,[2],inactive
same,Potency,[4],inactive
same,Potency,[3],inactive
same,Potency,[5],inactive
COc1cc(NCc2ccc3nc(N)nc(N)c3c2C)cc(OC)c1OC,Potency,[2],inactive
same,Potency,[4],28.7 µM (active)
same,Potency,[3],0.455 µM (active)
COc1cc2c(Nc3ccc(Br)cc3F)ncnc2cc1OCC1CCN(C)CC1,Potency,[2],inactive
same,Potency,[4],20.3 µM (active)
same,Potency,[3],9.07 µM (active)
CNCC[C@H](Oc1cccc2ccccc12)c1cccs1,Potency,[2],inactive
same,Potency,[4],16.1 µM (active)
same,Potency,[5],inactive
COC(=O)Nc1nc2ccc(S(=O)c3ccccc3)cc2[nH]1 (stereo not drawn),Potency,[2],inactive
CNS(=O)(=O)CCc1ccc2[nH]cc(C3CCN(C)CC3)c2c1,Potency,[2],inactive
CCCOc1ccc(C(=O)OCCN(CC)CC)cc1N,Potency,[2],inactive
COc1ccc(C(=O)CC(=O)c2ccc(C(C)(C)C)cc2)cc1,Potency,[2],inactive
same,Potency,[4],inactive
same,Potency,[3],inactive
same,Potency,[5],inactive
CN1CCCC(n2nc(Cc3ccc(Cl)cc3)c3ccccc3c2=O)CC1 (stereo not drawn),Potency,[2],inactive
same,Potency,[5],inactive
CC[C@H](C)C(=O)O[C@H]1C[C@@H](C)C=C2C=C[C@H](C)[C@H](CC[C@@H]3C[C@@H](O)CC(=O)O3)[C@H]21,Potency,[2],inactive
same,Potency,[4],inactive
same,Potency,[3],inactive
same,Potency,[5],inactive
CCN(CC)CCn1c(=O)c(Cc2ccc(OC)cc2)nc2ccccc21,Potency,[2],inactive
NC1(c2ccc(-c3nc4ccn5c(=O)[nH]nc5c4cc3-c3ccccc3)cc2)CCC1,Potency,[2],inactive
CCOc1cc(N)c(Cl)cc1C(=O)NCC1CN(Cc2ccc(F)cc2)CCO1 (stereo not drawn),Potency,[4],inactive
same,Potency,[3],inactive
same,Potency,[5],inactive
O=C(O)c1cn(C2CC2)c2cc(N3CCNCC3)c(F)cc2c1=O,Potency,[4],inactive
same,Potency,[3],inactive
